TRPML1 inh: blocks the human TRPML1 channel. activity change, negative = inhibition, % (test concentration not listed). TRPML1-inducible cells, Ca2+ dye fluorescence, FDSS; active compounds read low; inhibition of EC80 agonist-evoked calcium signal. 0.02% of 390,000 active; in the data active means activity change below about -50%; inconclusive means between about -30% and that limit;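 further: stimulus is agonist 54-4 at its EC80 concentration; on the % scale 0 is the no-effect control and ±100 the full control effect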
Target sequence (Q9GZU1 whole entry, looked up): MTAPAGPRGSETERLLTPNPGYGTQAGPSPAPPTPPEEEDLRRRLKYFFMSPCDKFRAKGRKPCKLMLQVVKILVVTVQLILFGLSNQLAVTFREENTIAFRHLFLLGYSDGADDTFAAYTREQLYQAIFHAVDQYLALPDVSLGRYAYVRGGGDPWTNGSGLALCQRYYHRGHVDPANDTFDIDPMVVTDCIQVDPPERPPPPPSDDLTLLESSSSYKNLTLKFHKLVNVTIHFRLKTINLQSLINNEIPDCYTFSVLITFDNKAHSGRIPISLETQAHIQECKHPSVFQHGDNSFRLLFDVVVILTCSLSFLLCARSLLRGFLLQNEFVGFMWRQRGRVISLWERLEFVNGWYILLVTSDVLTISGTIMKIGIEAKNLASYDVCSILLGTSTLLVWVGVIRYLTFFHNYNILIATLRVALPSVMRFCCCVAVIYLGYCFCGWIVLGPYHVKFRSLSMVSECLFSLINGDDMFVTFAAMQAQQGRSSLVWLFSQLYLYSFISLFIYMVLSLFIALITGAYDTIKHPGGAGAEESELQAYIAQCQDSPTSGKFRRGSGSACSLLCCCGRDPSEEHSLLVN
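TRPML1-DL cells, Tet-induced overnight (~16 h, 37 °C) at 1,500 cells/well, were loaded with Ca8 no-wash dye plus quencher for 45-90 min at room temperature. Compounds were pinned during FDSS kinetic reading; agonist 54-4 at EC80 (4 uM final) then added.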
TRHR agonist: activates the human TRH receptor. TRHR cells, calcium flux fluo-8, FDSS agonist mode. activation, % at 2 µM. 0.18% of 360,000 active; in the data active means activation above about 30%; further: 0% is about no effect
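Steps: seed TRHR cells overnight; add fluo-8 no-wash Ca dye, RT 30 min–1.5 h; record 10 s baseline; pin-transfer compounds; monitor fluorescence 1 cycle/s for the agonist window. Calcium increases flag candidate agonists.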
TRHR enhancer: allosteric enhancers of human TRH receptor; TRHR cells, fluo-8 calcium fluorescence, EC20 TRH enhancement; P34981; enhancement, % at 2 µM; 0.66% of 360,000 active; in the data active means enhancement above about 30%; further: 0% is about no effect
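Enhancer read-out: after compound pinning and an initial kinetic agonist-mode read, an EC20 of TRH (10 nM final) was injected and fluo-8 calcium signal (Ex 480/Em 530) followed at 1 s/cycle for 100 cycles in TRHR-expressing cells.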
TRPV1 potentiator: potentiators of human vanilloid receptor 1 (TRPV1). Q8NER1. TRPV1-expressing cells, Fluo-8 calcium influx, capsaicin EC20 potentiation. potentiation, % at 8.33 µM. 0.02% of 320,000 active. AID 540277; in the data active means potentiation above about 80%; inconclusive means between about 30% and that limit; further: 0% is about no effect
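Fluo-8 calcium influx in TRPV1-expressing cells, kinetic read (ex 480/em 520 nm). Compound added and read 3 min for agonist activity, followed by capsaicin at EC20 final and 2 min further read for enhancement.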
TRPML1 ag: activates the human TRPML1 channel. 0.12% of 410,000 active. Q9GZU1. TRPML1-expressing cells, Ca2+ dye fluorescence, FDSS. activation, % (concentration not given with the values). AID 624414; in the data active means activation above about 50%; inconclusive means mostly about 30% to 49%; further: 0% is about no effect
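Tet-induced TRPML1-DL cells, 1,500 per well, cultured overnight, were loaded with a no-wash Ca2+ dye for 45–90 min. Calcium fluorescence was recorded on the FDSS for 110 s after compound addition, before the EC80 agonist (4 uM 54-4) was added.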
TRPV1 agonist: human TRPV1 agonism; TRPV1-expressing cells, Fluo-8 calcium influx, agonist mode; activation, % at 8.33 µM; AID 540275; 0.19% of 320,000 active; Q8NER1; in the data active means activation above about 80%; inconclusive means between about 30% and that limit; further: 0% is about no effect
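TRPV1-expressing cells were cultured overnight at 35.5C and loaded with Fluo-8 calcium dye for 40 to 90 min at room temperature. After a 10 s baseline, compound was added and calcium influx was read kinetically for 3 min (ex 480/em 520 nm).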
An asterisk follows results filed as active. This is a sample that favours compounds with a hit; in the whole collection about 0.99% have one here.

COc1cc(/C=C(\C#N)c2nc3ccccc3[nH]2)cc(OC)c1O was read as TRPML1 inh 4, TRHR agonist 65*, TRHR enhancer 8, TRPV1 potentiator 0, TRPML1 ag inconclusive and TRPV1 agonist inconclusive.
Screening Cc1cc(C)c(NC(=O)Cn2c(=O)n(Cc3ccco3)c(=O)c3ccc(C(=O)NC4CCCC4)cc32)c(C)c1 returned TRPML1 inh 34, TRHR agonist -1, TRHR enhancer 55* and TRPML1 ag 1.
CN(CCc1nc2ccc(Cl)cc2[nH]1)Cc1nc(CC2CC2)no1 was read as TRPML1 inh -6, TRHR agonist -3, TRHR enhancer 35*, TRPV1 potentiator -1, TRPML1 ag 1 and TRPV1 agonist 4.
CCc1nnc(NC(=O)C2=NN(C3CCS(=O)(=O)C3)C(=O)CC2)s1 (configuration not stated) was read as TRPML1 inh 14, TRHR agonist 0, TRHR enhancer 12, TRPV1 potentiator -3, TRPML1 ag 0 and TRPV1 agonist -1.
For Cc1nn(-c2ccccc2)c(C)c1/C=N/n1c(-c2ccccc2Br)n[nH]c1=S the results were TRPML1 inh -69*, TRHR agonist 0, TRHR enhancer -3, TRPV1 potentiator -5, TRPML1 ag 3 and TRPV1 agonist 21.
For Nc1nc(Nc2cc(F)cc(F)c2)nc(NC2CCCC2)n1 the results were TRHR agonist 1 and TRHR enhancer 1.
`O=C(Nc1ccc(Cl)c(Cl)c1)C1=Cc2ccccc2OC1` gave TRPML1 inh 0, TRHR agonist 0, TRHR enhancer -1, TRPV1 potentiator 5, TRPML1 ag 1 and TRPV1 agonist 88*.
For COc1ccc(NC(=O)CCc2c(C)nc3cc(-c4cccc(F)c4)nn3c2C)cc1Cl the results were TRPML1 inh 19, TRHR agonist 0, TRHR enhancer 40* and TRPML1 ag -1.
Screening CC[C@@H]1CCC[C@@H](O)[C@@H](C)C(=O)O[C@H](C)[C@@H](C)C/C=C(C)/C(OC)=C\C(=O)N(C)C([C@@H](C)CC)C(=O)N(C)[C@@H](C(C)C)C(=O)N(C)[C@@H](COC)C(=O)N2CCC[C@H]2C(=O)N(C)[C@@H](C(C)C)C(=O)N2CCC[C@H]2C(=O)O1 (some centres not stated) returned TRPML1 ag 51*.
Screening COc1ccc(CCNC(=O)COc2ccc(S(=O)(=O)NC(C)C)cc2Cl)cc1OC returned TRPML1 inh -61*, TRHR agonist 0, TRHR enhancer -13, TRPV1 potentiator -13, TRPML1 ag 0 and TRPV1 agonist 0.
Screening Cc1ccc(Cn2cc(CCC(=O)NCc3ccccc3F)c3ccccc32)cc1 returned TRPML1 inh -13, TRHR agonist 1, TRHR enhancer -15 and TRPML1 ag 1.
`CCOC(=O)c1c(S(=O)(=O)N2CCC(C(=O)N3CCN(c4ccccc4F)CC3)CC2)c(C)n(C)c1C` gave TRPML1 inh -15, TRHR agonist -1, TRHR enhancer 1 and TRPML1 ag -1.
`CC(C)CC(=NNC(=O)c1ccncc1)c1cc(Cl)ccc1O` gave TRPML1 inh 7 and TRPML1 ag 71*.
Screening CCS(=O)(=O)N1CCN(c2ccccc2)CC1 returned TRPML1 inh -8, TRHR agonist 0, TRHR enhancer 32*, TRPV1 potentiator inconclusive, TRPML1 ag -1 and TRPV1 agonist 1.
For CC(C)Cc1nc(N2CCN(C(=O)c3ccco3)CC2)c(C#N)c2c1CCCC2 the results were TRPML1 inh -11, TRHR agonist 2, TRHR enhancer -11, TRPV1 potentiator -16, TRPML1 ag 0 and TRPV1 agonist inconclusive.
Screening N#Cc1ccc(NC(=O)Nc2cccc(C#N)c2)cc1 returned TRPML1 inh 4, TRHR agonist 3, TRHR enhancer 4, TRPV1 potentiator -20, TRPML1 ag 1 and TRPV1 agonist inconclusive.
Screening CCN1C(=O)c2cccc3c(Cl)ccc(c23)C1=O returned TRPML1 inh -7, TRHR agonist 0, TRHR enhancer -1, TRPV1 potentiator -3, TRPML1 ag -1 and TRPV1 agonist 2.
COc1ccc(N2CCN(C(c3cc(OC)ccc3OC)c3nnnn3Cc3ccco3)CC2)cc1 (configuration not stated) was read as TRPML1 inh 4, TRHR agonist -1, TRHR enhancer 39*, TRPV1 potentiator 3, TRPML1 ag 1 and TRPV1 agonist 5.
Cc1ccc(CNC(=O)CSCc2ccccc2)cc1 was read as TRPML1 inh 1, TRHR agonist -2, TRHR enhancer -6, TRPV1 potentiator -7, TRPML1 ag 1 and TRPV1 agonist inconclusive.
`NC(=O)NN=C1c2cc(S(=O)(=O)N3CCOCC3)ccc2-c2ccc(S(=O)(=O)N3CCOCC3)cc21` gave TRPML1 ag 0.
C=CCOc1c(Br)cc(CNc2ccc3[nH]c(=O)[nH]c3c2)cc1OCC was read as TRPML1 inh 11, TRHR agonist 0, TRHR enhancer -4, TRPV1 potentiator -1, TRPML1 ag 0 and TRPV1 agonist 87*.
c1cncc(-c2nn[nH]n2)c1 was read as TRPML1 inh 9, TRHR agonist 0, TRHR enhancer 40*, TRPV1 potentiator 1, TRPML1 ag 3 and TRPV1 agonist 0.
For CC(C)c1ccc(NCCC(=O)c2cccs2)cc1 the results were TRPML1 inh -22, TRHR agonist 1, TRHR enhancer 2, TRPV1 potentiator 0, TRPML1 ag 0 and TRPV1 agonist 90*.
COC(=O)c1cc(NC(=O)CCc2c(C)nc3cc(-c4ccccc4)nn3c2C)cc(C(=O)OC)c1 was read as TRPML1 inh 18, TRHR agonist 0, TRHR enhancer 40* and TRPML1 ag 0.
Cc1ccc(-n2ncc(C(=O)Nc3ccc4c(c3)OCO4)c2C2CCN(C(=O)OC(C)(C)C)CC2)cc1 was read as TRPML1 inh -28, TRHR agonist 0, TRHR enhancer 3 and TRPML1 ag 0.
O=C(Cn1cc(CNCc2ccccc2)nn1)Nc1cc(C(F)(F)F)ccc1Cl was read as TRHR agonist 0 and TRHR enhancer 3.
COc1ccc(N2CCN(c3ccc(-c4nc(-c5cccc(C)c5)no4)cc3[N+](=O)[O-])CC2)cc1 was read as TRPML1 inh -7, TRHR agonist 0, TRHR enhancer 1 and TRPML1 ag -1.
Cc1cccc(CCNC(=O)C2CCN(S(=O)(=O)c3cccc4cccnc34)CC2)c1 was read as TRPML1 inh 46, TRHR agonist -1, TRHR enhancer 14, TRPV1 potentiator 1, TRPML1 ag -1 and TRPV1 agonist -2.
For CCNc1nc(NCC)n2c(SCC(=O)Nc3ccc(F)cc3)nnc2n1 the results were TRPML1 inh 12, TRHR agonist 0, TRHR enhancer 1, TRPV1 potentiator 10, TRPML1 ag 0 and TRPV1 agonist 1.
`CCC(C)(C)C1CCC(NC(=O)c2ccc(S(=O)(=O)N3CCOCC3)cc2)CC1` (configuration not stated) gave TRPML1 inh 20, TRHR agonist 0, TRHR enhancer 11, TRPV1 potentiator -4, TRPML1 ag 2 and TRPV1 agonist 80*.
Screening CCCSc1nnc2c(n1)OC(c1ccc(OCC(=O)O)cc1)Nc1ccccc1-2 (configuration not stated) returned TRPML1 inh -7, TRHR agonist 0, TRHR enhancer -8 and TRPML1 ag 0.
